From article PMC7862700, “An all-to-all approach to the identification of sequence-specific readers for epigenetic DNA modifications on cytosine”

Legend:
Assay in all cases: DAPPL (digital affinity profiling via proximity ligation, sequencing); 10 mM Tris-HCl pH 7.5, 50 mM NaCl, 1 mM DTT, 4% glycerol, room temperature, 30 min; GST-TFs on glutathione beads, 16-mer random dsDNA library, 0.1% formaldehyde crosslink after washing; high values mean tight binding
Settings in all cases: protein: recombinant; tags: N-terminal GST; dsDNA, one strand shown
ELK1 = target: T1, ELK1 (Homo sapiens, UniProt P19419 1-428)
T1 sequence: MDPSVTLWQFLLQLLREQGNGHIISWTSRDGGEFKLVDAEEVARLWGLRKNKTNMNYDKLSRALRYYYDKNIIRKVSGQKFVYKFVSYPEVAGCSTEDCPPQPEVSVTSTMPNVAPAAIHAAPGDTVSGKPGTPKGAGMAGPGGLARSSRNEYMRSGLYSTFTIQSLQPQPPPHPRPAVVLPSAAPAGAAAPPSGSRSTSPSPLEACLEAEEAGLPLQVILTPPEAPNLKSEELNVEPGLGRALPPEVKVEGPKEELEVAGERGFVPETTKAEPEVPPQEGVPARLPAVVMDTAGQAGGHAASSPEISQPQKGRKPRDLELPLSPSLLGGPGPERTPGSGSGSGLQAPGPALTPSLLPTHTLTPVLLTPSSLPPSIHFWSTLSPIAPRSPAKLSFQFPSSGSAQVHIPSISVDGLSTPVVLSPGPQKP
Outline: (§1)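 Beads coated with glutathione captured GST-fused human transcription factors that had been expressed in yeast, and the factors were then given DNA barcodes and pooled with a tag-only sample. The pools were incubated with 200 nmole of a random double-stranded 16-mer DNA library in Tris/NaCl/DTT/glycerol buffer for 30 min at room temperature, washed, crosslinked with 0.1% formaldehyde and proximity-ligated with BsaI/T4 ligase at 37 °C for 1 h. PCR amplification and Illumina NextSeq500 sequencing came last. Binding signal is each hexamer's read frequency for a factor divided by its frequency for the tag-only sample.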

GABPA = target: T2, GABPA (Homo sapiens, UniProt Q06546 1-454)
T2 sequence: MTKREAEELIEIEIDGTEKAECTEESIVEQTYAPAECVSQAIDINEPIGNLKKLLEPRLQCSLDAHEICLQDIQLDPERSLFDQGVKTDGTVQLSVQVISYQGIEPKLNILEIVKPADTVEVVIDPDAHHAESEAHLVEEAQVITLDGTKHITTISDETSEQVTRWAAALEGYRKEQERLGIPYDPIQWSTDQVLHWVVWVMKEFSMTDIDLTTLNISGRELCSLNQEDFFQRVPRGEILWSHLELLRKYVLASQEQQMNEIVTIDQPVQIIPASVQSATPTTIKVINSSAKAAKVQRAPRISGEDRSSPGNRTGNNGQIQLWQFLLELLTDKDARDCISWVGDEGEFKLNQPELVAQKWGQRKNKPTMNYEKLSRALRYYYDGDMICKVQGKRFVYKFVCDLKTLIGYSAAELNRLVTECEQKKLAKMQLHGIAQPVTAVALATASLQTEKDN
Outline: as §1

ERG = target: T3, ERG (Homo sapiens, UniProt P11308 1-479)
T3 sequence: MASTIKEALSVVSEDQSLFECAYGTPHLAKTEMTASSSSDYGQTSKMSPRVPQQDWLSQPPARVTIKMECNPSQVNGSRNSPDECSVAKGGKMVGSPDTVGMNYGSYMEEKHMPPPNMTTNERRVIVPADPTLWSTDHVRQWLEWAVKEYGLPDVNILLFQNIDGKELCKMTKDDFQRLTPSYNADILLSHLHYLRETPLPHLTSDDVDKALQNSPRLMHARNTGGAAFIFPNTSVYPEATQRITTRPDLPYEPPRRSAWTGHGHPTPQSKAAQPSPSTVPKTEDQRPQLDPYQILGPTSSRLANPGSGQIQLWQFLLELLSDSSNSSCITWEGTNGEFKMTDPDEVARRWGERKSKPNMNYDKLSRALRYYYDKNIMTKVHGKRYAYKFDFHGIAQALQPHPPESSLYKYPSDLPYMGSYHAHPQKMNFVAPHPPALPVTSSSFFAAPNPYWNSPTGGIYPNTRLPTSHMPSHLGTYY
Outline: as §1

EHF = target: T4, EHF (Homo sapiens, UniProt Q9NZC4 1-300)
T4 sequence: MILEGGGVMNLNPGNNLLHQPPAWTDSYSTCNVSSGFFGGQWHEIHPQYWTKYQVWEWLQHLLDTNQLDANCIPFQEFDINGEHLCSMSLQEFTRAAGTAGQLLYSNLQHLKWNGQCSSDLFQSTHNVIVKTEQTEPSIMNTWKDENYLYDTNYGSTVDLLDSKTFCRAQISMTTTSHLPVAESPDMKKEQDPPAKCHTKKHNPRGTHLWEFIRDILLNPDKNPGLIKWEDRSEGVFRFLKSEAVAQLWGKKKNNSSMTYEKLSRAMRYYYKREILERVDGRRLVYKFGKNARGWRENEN
Outline: as §1

SPIB = SPIB (Homo sapiens, UniProt Q01892 1-262)
Outline: as §1

ETV5 = ETV5 (Homo sapiens, UniProt P41161 1-510)
Outline: as §1

ELF3 = target: T5, ELF3 (Homo sapiens, UniProt P78545 1-371)
T5 sequence: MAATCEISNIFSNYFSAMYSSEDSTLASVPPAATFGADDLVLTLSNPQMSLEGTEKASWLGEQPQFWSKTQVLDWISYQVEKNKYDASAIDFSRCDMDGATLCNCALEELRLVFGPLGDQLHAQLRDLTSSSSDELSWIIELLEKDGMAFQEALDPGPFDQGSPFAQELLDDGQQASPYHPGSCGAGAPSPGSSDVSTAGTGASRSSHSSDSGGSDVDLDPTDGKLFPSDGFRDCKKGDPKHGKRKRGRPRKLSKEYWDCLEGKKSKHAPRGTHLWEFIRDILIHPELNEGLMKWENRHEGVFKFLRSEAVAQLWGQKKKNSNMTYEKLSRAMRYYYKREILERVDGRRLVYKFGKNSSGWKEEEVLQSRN
Outline: as §1

ERF = target: T6, ERF (Homo sapiens, UniProt P50548 1-548)
T6 sequence: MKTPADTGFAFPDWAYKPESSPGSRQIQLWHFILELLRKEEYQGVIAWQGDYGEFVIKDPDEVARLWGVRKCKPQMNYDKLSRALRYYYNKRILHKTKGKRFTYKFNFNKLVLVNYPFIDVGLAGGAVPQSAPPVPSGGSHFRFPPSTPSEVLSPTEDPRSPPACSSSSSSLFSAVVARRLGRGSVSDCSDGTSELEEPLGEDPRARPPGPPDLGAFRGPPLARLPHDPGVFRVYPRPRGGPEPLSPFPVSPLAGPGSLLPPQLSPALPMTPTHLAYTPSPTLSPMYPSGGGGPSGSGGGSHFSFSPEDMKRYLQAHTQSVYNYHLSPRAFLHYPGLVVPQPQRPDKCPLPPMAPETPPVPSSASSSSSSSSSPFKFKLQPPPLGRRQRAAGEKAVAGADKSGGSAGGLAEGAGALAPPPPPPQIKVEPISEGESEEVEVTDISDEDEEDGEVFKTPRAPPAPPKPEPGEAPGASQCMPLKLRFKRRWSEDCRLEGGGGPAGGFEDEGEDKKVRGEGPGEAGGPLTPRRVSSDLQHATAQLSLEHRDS
Outline: as §1

ETV3L = target: T7, ETV3L (Homo sapiens, UniProt Q6ZN32 1-361)
T7 sequence: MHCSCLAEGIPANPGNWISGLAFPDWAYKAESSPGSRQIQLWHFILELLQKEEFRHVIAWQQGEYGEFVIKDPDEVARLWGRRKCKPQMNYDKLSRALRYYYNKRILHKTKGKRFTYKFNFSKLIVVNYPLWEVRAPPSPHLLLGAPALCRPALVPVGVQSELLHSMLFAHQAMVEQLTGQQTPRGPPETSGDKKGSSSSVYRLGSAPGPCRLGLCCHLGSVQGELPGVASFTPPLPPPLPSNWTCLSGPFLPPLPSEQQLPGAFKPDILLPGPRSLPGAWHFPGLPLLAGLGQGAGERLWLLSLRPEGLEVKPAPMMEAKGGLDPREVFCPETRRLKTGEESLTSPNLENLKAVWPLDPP
Outline: as §1

SPDEF = target: T8, SPDEF (Homo sapiens, UniProt O95238 1-335)
T8 sequence: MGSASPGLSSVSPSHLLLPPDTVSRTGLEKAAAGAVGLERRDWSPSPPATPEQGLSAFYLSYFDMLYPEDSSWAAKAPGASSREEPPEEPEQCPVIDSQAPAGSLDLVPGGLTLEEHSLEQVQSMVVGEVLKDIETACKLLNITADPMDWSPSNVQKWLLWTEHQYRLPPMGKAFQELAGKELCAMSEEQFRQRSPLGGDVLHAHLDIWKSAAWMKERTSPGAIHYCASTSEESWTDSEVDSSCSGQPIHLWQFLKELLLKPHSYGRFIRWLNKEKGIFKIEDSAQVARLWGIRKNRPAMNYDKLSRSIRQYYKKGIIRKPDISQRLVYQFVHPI
Outline: as §1

ETV7 = target: T9, ETV7 (Homo sapiens, UniProt Q9Y603 1-341)
T9 sequence: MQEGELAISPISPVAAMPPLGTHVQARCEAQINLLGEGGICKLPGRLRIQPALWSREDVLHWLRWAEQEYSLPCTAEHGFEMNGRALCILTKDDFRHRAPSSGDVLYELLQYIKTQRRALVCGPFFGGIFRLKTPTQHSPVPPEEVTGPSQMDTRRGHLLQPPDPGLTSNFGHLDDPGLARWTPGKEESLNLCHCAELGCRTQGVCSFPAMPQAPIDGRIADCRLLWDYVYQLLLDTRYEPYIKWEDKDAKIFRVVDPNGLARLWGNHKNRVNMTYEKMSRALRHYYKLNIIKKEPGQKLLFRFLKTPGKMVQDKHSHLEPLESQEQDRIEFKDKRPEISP
Outline: as §1

ETV3 = target: T10, ETV3 (Homo sapiens, UniProt P41162-2 1-143)
T10 sequence: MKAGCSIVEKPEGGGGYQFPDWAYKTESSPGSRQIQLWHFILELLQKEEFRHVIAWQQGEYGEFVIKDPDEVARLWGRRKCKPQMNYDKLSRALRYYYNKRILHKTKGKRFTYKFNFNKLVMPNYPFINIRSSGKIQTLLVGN
Outline: as §1

ETV6 = ETV6 (Homo sapiens, UniProt P41212 1-452)
Outline: as §1

Chain of SPIB (Q01892 whole entry): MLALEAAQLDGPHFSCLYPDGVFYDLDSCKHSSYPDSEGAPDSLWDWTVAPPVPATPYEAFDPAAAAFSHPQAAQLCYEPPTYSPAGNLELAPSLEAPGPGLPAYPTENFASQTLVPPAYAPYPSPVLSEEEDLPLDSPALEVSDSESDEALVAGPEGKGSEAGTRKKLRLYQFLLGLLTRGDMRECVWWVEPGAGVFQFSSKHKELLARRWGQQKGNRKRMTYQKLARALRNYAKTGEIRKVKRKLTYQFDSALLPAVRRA
Chain of ETV5 (P41161 whole entry): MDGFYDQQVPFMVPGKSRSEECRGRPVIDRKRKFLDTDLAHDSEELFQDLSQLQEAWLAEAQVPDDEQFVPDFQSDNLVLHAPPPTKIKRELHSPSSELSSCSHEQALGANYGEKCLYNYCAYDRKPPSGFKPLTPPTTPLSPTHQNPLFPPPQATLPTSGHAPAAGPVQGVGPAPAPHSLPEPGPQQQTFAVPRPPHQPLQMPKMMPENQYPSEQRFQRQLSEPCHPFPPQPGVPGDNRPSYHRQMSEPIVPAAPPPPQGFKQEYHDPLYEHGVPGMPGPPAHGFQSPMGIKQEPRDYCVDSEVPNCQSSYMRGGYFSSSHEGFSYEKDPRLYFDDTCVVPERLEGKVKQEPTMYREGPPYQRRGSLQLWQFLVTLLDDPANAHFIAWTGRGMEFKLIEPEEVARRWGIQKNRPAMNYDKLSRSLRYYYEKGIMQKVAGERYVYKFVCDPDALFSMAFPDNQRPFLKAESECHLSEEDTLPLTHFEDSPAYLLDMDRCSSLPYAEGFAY
Chain of ETV6 (P41212 whole entry): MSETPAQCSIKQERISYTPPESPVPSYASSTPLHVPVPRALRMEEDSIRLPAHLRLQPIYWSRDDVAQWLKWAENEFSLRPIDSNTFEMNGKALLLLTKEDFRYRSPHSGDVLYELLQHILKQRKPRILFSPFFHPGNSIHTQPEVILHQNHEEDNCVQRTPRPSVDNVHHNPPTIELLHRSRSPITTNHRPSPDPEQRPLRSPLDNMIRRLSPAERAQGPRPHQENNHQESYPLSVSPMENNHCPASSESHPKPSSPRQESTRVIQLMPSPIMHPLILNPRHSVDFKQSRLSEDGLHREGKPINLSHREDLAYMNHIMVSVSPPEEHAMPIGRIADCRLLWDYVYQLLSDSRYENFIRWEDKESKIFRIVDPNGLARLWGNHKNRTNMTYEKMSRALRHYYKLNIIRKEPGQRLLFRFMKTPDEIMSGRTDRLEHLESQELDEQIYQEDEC

Question: GGGAAA was tested. Which binding signal (ELK1) did it give?
Answer: 1.05 fold enrichment (6-mer frequency, TF over GST control)

Question: And the binding signal (GABPA)?
Answer: 1.02 fold enrichment (6-mer frequency, TF over GST control)

Question: What about the binding signal (ERG) of the same sequence?
Answer: 1.03 fold enrichment (6-mer frequency, TF over GST control)

Question: And the binding signal (EHF)?
Answer: 1.07 fold enrichment (6-mer frequency, TF over GST control)

Question: What about the binding signal (SPIB) of the same sequence?
Answer: 1.1 fold enrichment (6-mer frequency, TF over GST control)

Question: What about the binding signal (ETV5) of the same sequence?
Answer: 1.05 fold enrichment (6-mer frequency, TF over GST control)

Question: And the binding signal (ELF3)?
Answer: 1.03 fold enrichment (6-mer frequency, TF over GST control)

Question: What about the binding signal (ERF) of the same sequence?
Answer: 1.02 fold enrichment (6-mer frequency, TF over GST control)

Question: And the binding signal (ETV3L)?
Answer: 1.05 fold enrichment (6-mer frequency, TF over GST control)

Question: And the binding signal (SPDEF)?
Answer: 1.01 fold enrichment (6-mer frequency, TF over GST control)

Question: What about the binding signal (ETV7) of the same sequence?
Answer: 1.12 fold enrichment (6-mer frequency, TF over GST control)

Question: And the binding signal (ETV3)?
Answer: 1.03 fold enrichment (6-mer frequency, TF over GST control)

Question: What about the binding signal (ETV6) of the same sequence?
Answer: 1.22 fold enrichment (6-mer frequency, TF over GST control)
